Measured values taken from patent US20200071711, “MODULAR CONSTRUCTION OF SYNTHETIC GENE CIRCUITS IN MAMMALIAN CELLS USING MATHEMATICAL MODELING OF CLOSED LOOP TRANSCRIPTIONAL REPRESSORS” (Tsinghua University, published 2020).

Tests used:
TALER22 = target: T1, TALER22 (synthetic, UniProt P14727 SEQ:1-806); assay: cell_activity; HEK293, two sites flanking CMVmini; conditions: tags: EYFP-2A upstream, SV40 NLS; dsDNA, one strand shown
T1 chain: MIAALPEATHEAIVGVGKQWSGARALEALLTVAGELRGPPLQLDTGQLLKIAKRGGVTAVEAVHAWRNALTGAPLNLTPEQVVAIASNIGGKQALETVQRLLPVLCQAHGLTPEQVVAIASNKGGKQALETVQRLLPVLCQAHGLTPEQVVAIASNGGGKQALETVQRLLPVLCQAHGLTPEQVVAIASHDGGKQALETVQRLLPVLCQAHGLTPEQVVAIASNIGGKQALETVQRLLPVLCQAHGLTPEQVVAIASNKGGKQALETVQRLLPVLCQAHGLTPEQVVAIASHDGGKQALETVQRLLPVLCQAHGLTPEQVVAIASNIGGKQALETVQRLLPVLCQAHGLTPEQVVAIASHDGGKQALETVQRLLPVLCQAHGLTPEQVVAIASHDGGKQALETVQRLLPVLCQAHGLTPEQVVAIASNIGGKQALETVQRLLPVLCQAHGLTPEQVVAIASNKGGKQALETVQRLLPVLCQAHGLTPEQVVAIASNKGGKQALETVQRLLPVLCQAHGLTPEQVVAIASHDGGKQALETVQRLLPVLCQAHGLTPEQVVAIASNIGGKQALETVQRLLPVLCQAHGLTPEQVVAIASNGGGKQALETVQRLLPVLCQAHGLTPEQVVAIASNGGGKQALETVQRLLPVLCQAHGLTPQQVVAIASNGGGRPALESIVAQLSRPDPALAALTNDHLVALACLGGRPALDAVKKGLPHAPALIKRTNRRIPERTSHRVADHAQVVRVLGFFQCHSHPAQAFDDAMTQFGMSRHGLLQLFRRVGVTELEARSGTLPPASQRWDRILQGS

TALER23 = target: T2, TALER23 (synthetic, UniProt P14727 SEQ:1-806); assay: cell_activity; HEK293, two sites flanking CMVmini; conditions: tags: EYFP-2A upstream, SV40 NLS; dsDNA, one strand shown
T2 chain: T1 chain

Sequence	binding signal (TALER22) [fold repression]	binding signal (TALER23) [fold repression]
TAGTCAGCACCAGGCATTT	4.66	
TCCGGATGCTCCTCTTAAT		2.2
